# MBD2 DNA inh: inhibitors of MBD2 binding to methylated DNA, primary screen, biochemical, TR-FRET, DNA-binding domain, human; MBD2 binding to methylated oligonucleotide; inhibition, % at 4.4 µM; 370,000 tested, 0.31% active; in the data active means inhibition above about 13%
# Target sequence (Q9UBB5 whole entry, looked up, the tested form may be a part): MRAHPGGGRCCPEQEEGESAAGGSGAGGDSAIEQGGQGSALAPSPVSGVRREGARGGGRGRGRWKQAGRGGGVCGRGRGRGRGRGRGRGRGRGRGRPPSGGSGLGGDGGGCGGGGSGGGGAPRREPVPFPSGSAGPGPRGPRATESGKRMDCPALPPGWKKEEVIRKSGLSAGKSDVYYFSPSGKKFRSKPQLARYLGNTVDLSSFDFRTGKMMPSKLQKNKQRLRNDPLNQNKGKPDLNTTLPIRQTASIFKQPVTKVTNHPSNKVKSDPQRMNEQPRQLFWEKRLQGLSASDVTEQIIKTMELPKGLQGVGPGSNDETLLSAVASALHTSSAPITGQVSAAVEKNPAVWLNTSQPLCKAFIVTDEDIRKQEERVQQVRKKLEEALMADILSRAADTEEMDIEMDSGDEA
# PLC-beta3 inh: human PLC-beta3 inhibitors, primary screen, biochemical, fluorescence; inhibition, % at 12.2 µM; 370,000 tested, 0.18% active; Purified PLC-beta3, fluorogenic substrate; in the data active means inhibition above about 11%;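 further: 0% = median of compound wells on plate and 100% = full blocker control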
# PLC-gamma1 inh: PLC-gamma1 enzyme inhibitors, primary screen, biochemical, fluorescence, purified enzyme. 1-phosphatidylinositol 4,5-bisphosphate phosphodiesterase gamma-1 (Homo sapiens), P19174. AID 720700, 2013. inhibition, % at 12.2 µM. 370,000 tested, 0.84% active. fluorogenic substrate; in the data active means inhibition above about 9.5%
# UHRF1 MBD2 ctr: UHRF1 methylated DNA binding inhibitors, primary screen, counter-screen for MBD2 inhibitor project, biochemical, TR-FRET, human UHRF1, single concentration; UHRF1 binding to methylated oligo; inhibition, % at 4.4 µM; 370,000 tested, 0.75% active; in the data active means inhibition above about 21%;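 further: UHRF1 SRA domain binding a hemimethylated CpG hairpin DNA probe; 0% = median of test compound wells and 100% = reference inhibitor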
# LEDGF integ inh: blockers of LEDGF/p75-dependent integrase strand transfer – biochemical, TR-FRET, high throughput, primary screen | inhibition, % at 3.7 µM | HIV-1 integrase (with human LEDGF/p75) | TR-FRET IN-LEDGF/p75 DNA integration, Eu/Cy5 | 370,000 tested, 0.64% active;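 active means inhibition above the screen-wide mean plus 3 SD, cut at about 13% in these data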;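 further: signal is the Cy5 over europium emission ratio at 671 and 618 nm; 0% = plate median of compound wells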
# An asterisk follows results filed as active; i = inactive. Rows were chosen to be rich in hits. Some 2.3% of all compounds tested hit in one or more screens of this group.
SMILES,MBD2 DNA inh,PLC-beta3 inh,PLC-gamma1 inh,UHRF1 MBD2 ctr,LEDGF integ inh
CCCCCCNC(=O)C1CSCCS(=O)(=O)N1Cc1ccc(F)cc1 (configuration not stated),-10,5,2,0,-3
CCOc1cc(/C=N/N=C(N)N)ccc1OCc1ccc(Cl)cc1,2,4,1,-5,3
O=C(c1ccco1)N1CCC(Oc2cccnc2)CC1,-6,0,1,-1,3
N/C(Cc1ccc(Cl)cc1Cl)=N\OC(=O)Cc1cccs1,3,-3,-1,58*,-6
Cc1cccc(-c2cccc3c4c([nH]c23)[C@@H]2C[C@H](N(C)C(=O)Nc3ccccc3C)[C@H]([C@H](C)O)C(=O)N2CC4)c1,0,-17,-18,2,-2
CC(C)(C)c1nnc(N/N=C/c2ccc(Br)cc2)n(N)c1=O,-2,1,1,-1,-2
CSCCC1NC(=O)N(C(C)C(=O)Nc2cc(Cl)cc(Cl)c2)C1=O (configuration not stated),6,-7,-1,24*,-3
Cc1ccc(-c2nc(C3CCCN(S(=O)(=O)c4ccc(Cl)s4)C3)no2)cc1 (configuration not stated),0,-1,-2,-1,-2
COc1ccc(C2CCC3(CCC(=O)N3CCO)CC2)cc1 (configuration not stated),-4,0,-2,-1,-1
COc1ccc(C=NOCC(=O)OCC(=O)Nc2ccc(OC)cc2)cc1,-2,-5,0,29*,-3
O=C(CN1C(=O)/C(=C\c2ccco2)SC1=S)Nc1ccc(O)cc1C(=O)O,27*,-26,33*,87*,63*
C/C(=N\NC(=O)CCCCCNC(=O)c1ccccc1)c1ccccc1O,0,1,2,2,0
O=C1CC(c2ccccc2)CC(=O)C1=CN1CCCC1 (configuration not stated),2,-7,-1,68*,-2
Cc1ccccc1N(CC(=O)N1CCN(c2ccccc2)CC1)S(C)(=O)=O,0,-1,-1,2,0
CCSc1ccc([C@@H]2[C@@H]3C(=O)N(CC)C(=O)[C@@H]3[C@]3(C(=O)OC)CCCCN23)cc1,-1,-2,1,6,-3
N/C(=N\OC(=O)/C=C/c1ccccc1)c1ccccn1,3,0,-1,24*,-3
O=C(Nc1ccc2c(c1)C(=O)NC2=O)c1cccc(C(F)(F)F)c1,7,-144,-112,21*,4
CCOC(=O)N1CCN(C2=C(NS(=O)(=O)c3ccccc3)C(=O)c3ccccc3C2=O)CC1,-9,-18,5,-2,22*
O=C(Nc1ccc2c(c1)C(=O)NC2=O)c1ccccc1,1,i,-479,-1,4
COC(=O)[C@]12C[C@H](CC(=O)NCC3CCCCC3)C(=O)N(Cc3ccc4c(c3)OCO4)C1=C[C@H](C(C)(C)C)O[C@@H]2C,6,3,-1,23*,-2
O=S(=O)(c1ccccc1)c1nc(-c2ccccc2Cl)oc1NCCCN1CCOCC1,3,-3,-1,40*,-2
O=S1(=O)c2ccc(Br)cc2OC[C@@H](c2ccccc2)N1Cc1cn(Cc2ccccc2)nn1,4,5,0,16,3
CN(C)c1ccc(C=c2c3ccccc3n3c2c2c([n+]3C)CCCC2)cc1,10,-23,-16,38*,-5
CCN(CC)Cc1c(O)ccc2c1O/C(=C\C=C\c1ccccc1)C2=O,-6,-439,-286,-11,4
O=C(Nc1cccnc1)NC1CCCCC1,3,3,2,25*,0
SMILES,MBD2 DNA inh,PLC-beta3 inh,PLC-gamma1 inh,UHRF1 MBD2 ctr,LEDGF integ inh
COC(=O)C1CN(C2CC2)CCS(=O)(=O)N1Cc1cn(Cc2ccc(Cl)cc2)nn1 (configuration not stated),7,0,0,12,0
COc1ccc(C(=O)C2(C(=O)Nc3cc(C)cc(C)c3)CC(c3ccccc3C(F)(F)F)=NO2)cc1 (configuration not stated),2,-4,0,-1,-1
O=C(OCCN1CCN(C2CN(Cc3cn(Cc4ccccc4Cl)nn3)S(=O)(=O)C2)CC1)c1cc2ccccc2o1 (configuration not stated),4,-1,-1,6,-5
CC1CCN(C(=S)NC(=O)c2ccccc2)CC1,-4,3,4,38*,-1
O=C(Nc1cccc2ccccc12)c1ccccc1NS(=O)(=O)c1cccc2cccnc12,-2,0,0,0,-2
Cc1nc2[nH]c(=S)[nH]c(=O)c2nc1C,-1,-108,-85,2,3

# Source: PubChem (The Scripps Research Institute Molecular Screening Center)
